# Laboratory results reported in PubChem BioAssay (EPA / NIEHS).
# Records with an inconclusive call do not appear. Activity calls are given as the source filed them. The calls were made as follows, unless noted: active = hit-call score of the fitted dose curve at least 0.9, where 1 is the maximum; inactive = score below 0.9.
# System: Thyroperoxidase (TPO), gene 54314
# Experiment: CCTE_Simmons_AUR_rTPO: CCTE's Amplex UltraRed Assay for Thyroperoxidase (TPO) Inhibition, Simmons Lab (AID 2283662; active = hit-call score of the fitted dose curve at least 0.9, where 1 is the maximum;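 as to AC50: potency for loss of signal meaning inhibition of peroxidase activity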)
# Outline: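 Rat thyroid microsomes (5 ug protein) with 25 uM Amplex UltraRed and 300 uM H2O2 in 200 mM phosphate buffer, 30 min at 37C in dark; fluorescence 544/590 nm. Eight concentrations, 5 nM–87.5 uM final, 0.5% DMSO, triplicate biological replicates.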
Compound,AC50,outcome
Nc1ncn[nH]1,2.24 µM (active),–
CCOP(=S)(OCC)O/N=C(\C#N)c1ccccc1,20.7 µM (active),–
COC(=O)Nc1cccc(OC(=O)Nc2cccc(C)c2)c1,0.398 µM (active),–
COc1ccc(N)cc1,1.44 µM (active),–
CCCSP(=S)(OCC)Oc1ccc(SC)cc1 (stereo not given),–,inactive

# System: not listed separately
# Experiment: CCTE_Simmons_CellTiterGLO_HEK293T: Viability Assessment in CCTE's Assays for Thyroperoxidase (TPO) Inhibition, Simmons Lab (AID 2283665; active = hit-call score of the fitted dose curve at least 0.9, where 1 is the maximum;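 as to AC50: cells exposed to compound for 24 h before readout; actives reduce ATP signal below DMSO vehicle meaning cytotoxicity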)
# Outline: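 Cells were seeded overnight, then exposed to an eight-point series up to 87.5 uM final for 24 hours. CellTiter-Glo reagent was added and luminescence read after 20 min, giving ATP-based viability versus DMSO.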
Compound,outcome,AC50
Nc1ncn[nH]1,inactive,–
COC(=O)Nc1cccc(OC(=O)Nc2cccc(C)c2)c1,inactive,–
COc1ccc(N)cc1,–,4.71 µM (active)

# System: not listed separately
# Experiment: STM_H9_OrnCyssISnorm_ratio: Stemina devTOX quickPredict H9 human embryonic stem cell (hESC)-based Assay for Ornithine (ORN):Cystine (CYSS) Ratio (AID 2283714; active = hit-call score of the fitted dose curve at least 0.9, where 1 is the maximum)
# Outline: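 UPLC-HRMS of spent media: ORN/CYSS ratio of internal-standard-normalized percentages, DMSO (0.1%) baseline. Pluripotent H9 hESCs, 72h exposure, daily re-dosing with fresh media; last 24h media collected.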
Compound,outcome,AC50
Nc1ncn[nH]1,inactive,–
N#CCCC(Br)(C#N)CBr (stereo not given),–,70.1 µM (active)
O=[N+]([O-])c1ccc(Cl)c([N+](=O)[O-])c1,–,13.2 µM (active)

# Read-out: not listed separately
# Experiment: CEETOX_H295R_MTT_cell_viability: Viability Assessment in the CeeTox HT-H295R MTT Assay (AID 2283718);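 as to AC50: curve fitted both ways so AC50 may mark viability loss or gain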
# Outline: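 Human H295R adrenal cells, prestimulated 48 h with 10 uM forskolin, were exposed 48 h to chemicals in 0.1% DMSO. Viability was measured in the same wells by MTT (0.5 mg/ml, 4 h, 37 C), absorbance 570/650 nm, as percent of controls.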
Compound,outcome,AC50
C[C@]12CC[C@@H](O)C[C@@H]1CC[C@@H]1[C@@H]2CC[C@]2(C)C(=O)CC[C@@H]12,inactive,–
O=S1OC[C@@H]2[C@H](CO1)[C@]1(Cl)C(Cl)=C(Cl)[C@@]2(Cl)C1(Cl)Cl (stereo not given in full),inactive,–
Cc1ccccc1OP(=O)(Oc1ccccc1C)Oc1ccccc1C,inactive,–
CCOP(=S)(OCC)O/N=C(\C#N)c1ccccc1,inactive,–
OC[P+](CO)(CO)CO,–,2.83 µM (active)
OC(Cc1ccccc1Cl)(Cn1[nH]cnc1=S)C1(Cl)CC1 (stereo not given),inactive,–
CCCCCCCCCCCCN(C)C,inactive,–
CC(C)(C)c1cc([N+](=O)[O-])cc(C(C)(C)C)c1O,inactive,–
c1cc[c]([Sb]([c]2ccccc2)[c]2ccccc2)cc1,–,37.6 µM (active)
COC(=O)Nc1cccc(OC(=O)Nc2cccc(C)c2)c1,inactive,–
OC(Cc1ccccc1Cl)(Cn1cncn1)C1(Cl)CC1 (stereo not given),inactive,–
Cc1cc(Cl)ccc1N,inactive,–
CC(C)=CC1C(C(=O)OCc2cccc(Oc3ccccc3)c2)C1(C)C (stereo not given),–,9.92 µM (active)
Oc1c(Br)cc(Br)cc1Br,–,93.6 µM (active)
Cc1cc(C(C)(C)c2ccc(O)c(C)c2)ccc1O,inactive,–
CC(C)(COCC1CO1)COCC1CO1 (stereo not given),inactive,–
Oc1cccc(-c2ccccc2)c1,inactive,–
COc1ccc(N)cc1,inactive,–
CCC[CH2][Sn]([Cl])([Cl])[CH2]CCC,inactive,–
CCCSP(=S)(OCC)Oc1ccc(SC)cc1 (stereo not given),inactive,–
CCOCn1c(-c2ccc(Cl)cc2)c(C#N)c(Br)c1C(F)(F)F,–,3.79 µM (active)
CCOP(=O)(OCC)OC(=CCl)c1ccc(Cl)cc1Cl,inactive,–
Cc1cc(Cl)ccc1O,inactive,–
O=[N+]([O-])c1ccc(Nc2ccccc2)cc1,inactive,–
